aSyn UTR inh: MLPCN primary screen, SNCA 5' untranslated region; alpha-synuclein 5'UTR reporter, inhibitor activity; inhibition, % (tested at 7.5 µM); 300,000 compounds, 0.82% hits; AID 1813, 2009; in the data active = inhibition above about 60%; inconclusive = no clear call, values can overlap the other calls;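 note: H4 neuroglioblastoma cells stably carrying SNCA 5'UTR luciferase fusion; 0% = DMSO wells and 100% = positive control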
Shn3 inh set2: reduction of Shn3 3'UTR firefly luciferase signal, primary screen, Schnurri-3 inhibitor project, cell-based, Clone20 osteoblasts, set 2 | Clone20 osteoblast Shn3 3'UTR firefly luciferase, 24 h | inhibition, % at 12.5 µM | 360,000 compounds, 0.52% hits;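 active = mean inhibition of at least 75% with every replicate also reaching 75%; inconclusive = mean inhibition at least 75% but some replicate below; inactive = mean inhibition below 75%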;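 note: 0% = median of neutral control wells and 100% = pilot-screen positive control compound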
MITF TRPM1 inh: inhibitors of MITF-dependent TRPM1 promoter reporter, primary screen, cell-based, SK-MEL-5, single point, luciferase; 330,000 compounds, 0.83% hits; inhibition, % at 12.5 µM; AID 488899, 2010; SK-MEL-5 TRPM1 promoter luciferase, 24 h;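 active = mean inhibition across replicates of 60% or more, whatever share of single replicates reaches that level; inconclusive = some that reach 60%, reason not given; inactive = mean inhibition across replicates below 60%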
PAX8 inh HTS: inhibitors of PAX8-driven TPO luciferase reporter, primary screen, RMG-I cells, single concentration | SteadyGlo, 24 h | 360,000 compounds, 1.2% hits | inhibition, % at 12.6 µM;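 active = mean replicate inhibition at least 60% with every replicate also reaching 60%; inconclusive = only one of the two criteria is met; inactive = mean below 60% and not all replicates reaching 60%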;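 note: luciferase light reporting Pax8 driven TPO promoter activity; plate controls were median of neutral control wells for no effect and mitoxantrone controls for full effect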
EBV LMP1 NFkB: EBV LMP1-driven NF-kappaB luciferase reporter inhibitors, primary screen, cell-based, luminescence, single point. inhibition, % at 12.5 µM. LMP1-induced NF-kappaB luciferase reporter cells. AID 504558, 2011. 350,000 compounds, 0.69% hits; in the data active = inhibition above about 41%; inconclusive = no clear call, values can overlap the other calls;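 note: 0% = neutral control wells and 100% = reference inhibitor control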
An asterisk follows results filed as active; ? = inconclusive; nt = no result given. Most compounds without a hit are left out; they make up all but 2.1% or so of the library.

SMILES	aSyn UTR inh	Shn3 inh set2	MITF TRPM1 inh	PAX8 inh HTS	EBV LMP1 NFkB
COc1ccc2c3c([nH]c2c1)[C@@H](CO)N(C(=O)C1CC1)CC31CN(Cc2nccs2)C1	nt	nt	nt	86*	nt
O=C(CCN1C(=O)/C(=C/c2ccc3c(c2)OCO3)SC1=S)Nc1ccc(C(=O)O)cc1	-7	-8	-10	19	5
O=C(Nc1nc(NC(=O)c2ccco2)n(-c2ccccc2)n1)c1ccccc1	79*	?	34	nt	23
O=C(NN=Cc1c(O)ccc2ccccc12)c1ccncc1	nt	90*	75*	95*	62*
O=C(NCc1ccc(Cl)cc1)c1cccnc1	0	-2	-7	nt	-36
CC(CCc1ccccc1)NC(=O)c1ccc(C(=O)NC(C)CCc2ccccc2)cc1 (configuration not stated)	nt	53	74*	81*	6
COc1cc(C2=NOC(C(=O)N3CCCCCC3)C2)cc(OC)c1OC (configuration not stated)	15	-4	-2	nt	0
CSc1nnc(-c2ccc(O)cc2)n1C	13	7	-10	nt	-1
CCC1(O)C(=O)OCc2c1cc1n(c2=O)Cc2cc3cc(O)ccc3nc2-1 (configuration not stated)	nt	29	70*	nt	86*
CC(=O)Oc1ccc(-c2cccc(C(=O)Oc3ccccc3)c2)cc1	-12	6	-4	nt	-3
CCn1c2c(c(=N)c3c1CCC3)CCCC2	-7	-38	nt	14	nt
COc1cc(/C=C2/CCc3ccccc3C2=O)cc(OC)c1OC	14	1	-2	nt	-8
COc1ccc(S(=O)(=O)NC(CC(=O)NCc2ccco2)C(C)C)cc1 (configuration not stated)	7	-5	-7	nt	84*
CCN1CCN(Cc2ccc(NC(=O)c3cc(NC(=O)c4cncc(-c5ccc(C#N)cc5)c4)cc(OC)c3)cc2C(F)(F)F)CC1	14	98*	97*	108*	-25
C[C@@H]1CN([C@@H](C)CO)C(=O)Cc2cc(NC(=O)Nc3ccc4c(c3)OCO4)ccc2O[C@@H]1CN(C)C	nt	nt	nt	3	nt
O=C(Nc1cccc(-c2nc3ccccc3o2)c1)c1ccc(N2C(=O)C3C4C=CC(C4)C3C2=O)cc1 (configuration not stated)	88*	26	11	nt	-34
CC1CCCC(C)N1C(=O)COC(=O)C12CC3CC(CC(Cl)(C3)C1)C2 (configuration not stated)	nt	-1	-2	-6	-2
COC(=O)C1=C(C)N(Cc2cccc(C(F)(F)F)c2)C(=NCc2ccc3c(c2)OCO3)NC1c1cccc(F)c1 (configuration not stated)	nt	nt	nt	65*	nt
Cc1ccc(/C=C/c2onc(C)c2S(=O)(=O)N2CCC(C(=O)N3CCN(C)CC3)CC2)cc1	16	20	-5	-2	2
Cc1cccc(-c2nc3cc(NC(=O)C4CCCO4)ccc3o2)c1 (configuration not stated)	72*	-12	-7	-11	-4
CN1C(=O)c2cc(NC(=O)c3cscn3)ccc2OC[C@@H]2O[C@H](CC(=O)N3CCOCC3)CC[C@@H]21	nt	nt	nt	4	nt
Cc1ccc(S(=O)(=O)N(C)C[C@@H]2OCCCC[C@H](C)Oc3ccc(N(C)C)cc3C(=O)N([C@@H](C)CO)C[C@@H]2C)cc1	nt	nt	nt	73*	nt
CCc1ccc(NC(=O)c2nc(S(=O)(=O)Cc3ccccc3)ncc2Cl)cc1	91*	96*	92*	53	23
C[C@@H]1CCCCO[C@H](CN(C)C(=O)Nc2cccc3ccccc23)[C@H](C)CN([C@@H](C)CO)C(=O)c2cc(NS(=O)(=O)c3ccc(Cl)cc3)ccc2O1	nt	nt	nt	76*	nt
C[C@H](CO)N1C[C@H](C)[C@H](CN(C)C(=O)NC2CCCCC2)Oc2ccc(NS(=O)(=O)c3ccc(Cl)cc3)cc2CC1=O	nt	nt	nt	2	nt
SMILES	aSyn UTR inh	Shn3 inh set2	MITF TRPM1 inh	PAX8 inh HTS	EBV LMP1 NFkB
CC(=O)N(O)c1ccc(C=Cc2ccccc2)cc1	nt	-4	nt	-78	nt
COc1ccc(-n2ncc(N(C)n3cccc3)c(Cl)c2=O)cc1	nt	-49	-52	nt	-8
CSc1nc(N)nc2c1ncn2CC(=O)NCc1ccccc1	nt	8	0	-8	88*
COc1ccc(C2=Nn3c(nnc3-c3cccnc3)SC2)cc1OC	45	0	-20	nt	6
C[C@H](CO)N1C[C@H](C)[C@@H](CN(C)Cc2ccc(C(F)(F)F)cc2)OCCCC[C@H](C)Oc2ccc(NS(=O)(=O)c3cccs3)cc2C1=O	nt	nt	nt	71*	nt
COC(=O)c1ccc(Oc2c(F)c(F)nc(N3CCOCC3)c2F)cc1	32	0	-14	-10	-8
O=C(N/N=C/c1cccc2ccccc12)c1ccncc1	-1	3	11	-7	0
COc1ccc(NC(=O)Nc2ccc3c(c2)CC(=O)N([C@@H](C)CO)C[C@@H](C)[C@@H](CN(C)Cc2ccc(Oc4ccccc4)cc2)O3)cc1	nt	nt	nt	98*	nt
CCn1c(C)nc2cc(C(=O)N/N=C/c3ccccc3)ccc21	-83	-79	-37	-105	-16
CC(=O)Nc1ccc(S(=O)(=O)N(Cc2cc3ccc(C)cc3[nH]c2=O)CC2CCCO2)cc1 (configuration not stated)	82*	-1	-8	-6	-5
COc1ccc(OC)c2[nH]c(=O)c(CCNC(=O)c3ccc(S(=O)(=O)N(C)C)cc3)cc12	21	7	1	nt	69*
CC(=O)c1cccc(NC(=O)C(C)OC(=O)Cc2n[nH]c(=O)c3ccccc23)c1 (configuration not stated)	-22	9	10	7	2
Cc1ccc(-c2cc3c(nn2)-c2ccccc2C3=O)cc1	86*	80	78*	79*	65*
NC(=S)N=Nc1ccc(NN=C(N)N)cc1	68*	6	12	1	86*
CC(=O)Cn1ncc(Br)c(Br)c1=O	-87	97*	99*	84*	-20
N#C/C(=C(/O)CCl)c1nc2ccccc2[nH]1	-8	9	80*	39	-9
COc1ccc(CN(C)C[C@@H]2OCCCC[C@@H](C)Oc3ccc(NC(=O)Nc4ccc(C(F)(F)F)cc4)cc3C(=O)N([C@H](C)CO)C[C@@H]2C)cc1	nt	nt	nt	-6	nt
Cc1cc(C)n(-c2nc3ccccc3c(=O)n2OCC(=O)N(C)C)n1	5	-9	20	nt	5
O=C(N/C(=C\c1ccc(Br)cc1)C(=O)N1CCOCC1)c1ccco1	9	11	9	31	-5
CCN(CC)c1ccc2c(cc1=O)[C@@H](NC)CCc1cc(OC)c(OC)c(OC)c1-2	107*	33	66*	98*	22
COc1cc(C2CC(c3cccs3)=NN2C(=O)CCl)ccc1OC(F)F (configuration not stated)	107*	57	65*	-32	0
O=C(Nc1ccccc1F)N1CCCCN2[C@H](CO)[C@@H](c3ccc(C#Cc4ccccc4)cc3)[C@H]2C1	nt	nt	nt	66*	nt
O=C(COC(=O)c1ccc(S(=O)(=O)NCc2ccco2)cc1)Nc1ccccc1	nt	-9	0	-3	-8
